Laboratory results published in PubChem BioAssay (NCATS).
Results filed as inconclusive are left out. The source made the active and inactive calls. The call rests on the fitted dose curve; in most records, active means well fitted curve in the direction sought with a large enough effect; inconclusive means small, poorly fitted or top-dose-only effect, or another doubt; inactive means no such curve, though single readings can be large; an effect the other way counts as inactive or inconclusive. Peptide text beside a SMILES is read from it. * marks the point of attachment. Octanoyl = CCCCCCCC(=O)*

Columns and labels:
[1] = system: Zika virus NS2B-NS3 protease (linked construct); assay: Primary screen NINDS Rhodamine qHTS for Zika virus inhibitors (AID 1347160); further: nearly all actives have a fitted effect of over 55% in size; further: potency means the concentration at half of the fitted maximal effect
In short: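 Single-chain NS2B-NS3 protease, 25 nM, pH 8.0; compounds preincubated 15 min. Activity: Rhodamine110 release from 1.5 microM substrate over 15 min, room temperature, data fitted to 4-parameter Hill.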

[2] = HPAF-II Cancer Cell Toxicity qHTS against the NCATS CANVASS Library (AID 1347346); further: nearly all actives have a fitted effect of over 55% in size; further: potency means the concentration at half of the fitted maximal effect
In short: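 First, HPAF-II cells are plated (1000 cells/well) and held 4 h at 37 degrees C. Next, compounds are pin-transferred as an 11-point series. After 72 h, CellTiter-Glo is added and luminescence measured.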

[3] = U-118MG Cancer Cell Toxicity qHTS against the NCATS CANVASS Library (AID 1347351); further: potency means the concentration at half of the fitted maximal effect
In short: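 Following a 4 h pre-incubation of 1000 seeded cells, compounds were pinned in an 11-pnt dilution series and left for 72 h; viability then came from CellTiter-Glo.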

[4] = COV-362 Cancer Cell Toxicity qHTS against the NCATS CANVASS Library (AID 1347352); further: potency means the concentration at half of the fitted maximal effect
In short: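 First, 1000 cells go into each well and rest for 4 hours. Next, an 11-point dilution range is pinned in. Plates then incubate 72 hours before CellTiter-Glo addition and luminescence reading.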

[5] = HPAF-II 24hr Apoptosis Induction qHTS against the NCATS CANVASS Library (AID 1347356)
In short: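 Cells seeded at 500 per well, then compounds pin-transferred in an 11-point concentration series. After 24 hours at 37 degrees C, Caspase-Glo 3/7 was added and luminescence measured following 15 min at room temperature.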

[6] = HEK293 18hr Apoptosis Induction qHTS against the NCATS CANVASS Library (AID 1347357)
In short: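 HEK293 cells (500/well, DMEM + 10% FBS) treated with an 11-point series for 18 h at 37 degrees C. Caspase-3/7 activity read by Caspase-Glo luminescence after 15 min at room temperature.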

[7] = HEK293 24hr Apoptosis Induction qHTS against the NCATS CANVASS Library (AID 1347359); further: potency means the concentration at half of the fitted maximal effect
In short: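 HEK293 cells, 500 per well, exposed to an 11-point compound series for 24 hours at 37 degrees C. Caspase 3/7 activity read by Caspase-Glo luminescence (DEVD substrate) after 15 min at room temperature.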

[8] = HEK293 12hr Apoptosis Induction qHTS against the NCATS CANVASS Library (AID 1347361)
In short: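 HEK293 cells (500/well) were exposed to an 11-point qHTS concentration series for 12 hours at 37 degrees C. Caspase-3/7 activity was then read by DEVD-substrate luciferase luminescence after 15 min at room temperature.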

[9] = biological target: Luciferin 4-monooxygenase (Photinus pyralis) (UniProt P08659); assay: Firefly luciferase counterscreen qHTS: Assay Interference Panel against the NCATS CANVASS Library (AID 1347363); further: series mostly up to about 57 µM
In short: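 Purified P. pyralis luciferase (0.04 ug/mL, 4x reagent) added to Tris-acetate buffer with 0.013 mM D-luciferin, 0.013 mM ATP and 13.3 mM Mg-acetate; compounds preincubated 15 min, then luminescence read after 5 min, RT.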

[10] = KB-3-1 Cancer Cell Toxicity qHTS against the NCATS CANVASS Library (AID 1347366); further: nearly all actives have a fitted effect of over 75% in size; further: potency means the concentration at half of the fitted maximal effect
In short: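 KB-3-1 cells (500/well) in DMEM with 10% FBS were exposed to compounds for 72 h at 37C. Viability was read by CellTiter-Glo luminescence.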

[11] = qHTS for ATAD5 Agonist screened against the NCATS CANVASS Library (AID 1347367);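 further: luciferase reporter driven by ATAD5 which rises upon DNA damage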
In short: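 Luciferase reporter under ATAD5 control, stably integrated in HEK293T cells (2000/well). Compounds (11 points) incubated 16 h at 37C; viability read first by CellTiter-Fluor, then luminescence reporting ATAD5 activation. MMS positive control.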

[12] = MCF7 Cancer Cell Toxicity qHTS against the NCATS CANVASS Library (AID 1347369); further: potency means the concentration at half of the fitted maximal effect
In short: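 MCF7 cells (500/well) were exposed 72 h at 37 °C to compounds in an 11-point series. Viability was read as ATP content by CellTiterGlo luminescence.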

[13] = qHTS for ATAD5 Antagonist screened against the NCATS CANVASS Library (AID 1347370);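 further: HEK293T cells carrying an ATAD5 luciferase reporter co-treated with 10 µM 5-fluorouridine; series mostly up to about 46 µM; nearly all actives have a fitted effect of over 65% in size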
In short: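 Compounds (11-point) co-dosed with 10 µM 5-FUrd for 16 h at 37 °C onto HEK293T-ATAD5 luciferase reporter cells. Viability measured by CellTiter-Fluor fluorescence, then ATAD5 reporter signal by luminescence.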

[14] = J3T Cancer Cell Toxicity qHTS against the NCATS CANVASS Library (AID 1347371); further: potency means the concentration at half of the fitted maximal effect
In short: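 Luminescence from CellTiterGlo, reporting cellular ATP, serves as the viability measure after 72 hr compound treatment of J3T canine glioma cells seeded at 500 cells/well.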

[15] = biological target: Nuclear receptor subfamily 1 group I member 3 (Homo sapiens) (UniProt Q14994); assay: qHTS for Constitutive Androstane Receptor (CAR) Agonist screened against the NCATS CANVASS Library (AID 1347373);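 further: every well also contained 1.5 µM PK11195 alongside the test compound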
In short: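 Cells were plated and allowed to attach for 4hr, then dosed with compound in an 11-point series alongside 1.5uM PK11195. After 24hr at 37C, viability was measured fluorometrically and CAR-driven CYP2B6 reporter luminescence was recorded.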

[16] = 10-beta competent E. coli microbial cell viability qHTS against the NCATS CANVASS Library (AID 1347376); further: series mostly up to about 46 µM
In short: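 Bacterial suspension diluted to 0.2 OD was dosed with compounds, 11-point series, then held overnight at 37C. BacTiter-Glo reagent was added, and after 20 min at room temperature ATP-dependent luminescence was measured.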

[17] = qHTS for Inflammasome Signaling Inhibitors: IL-1-beta AlphaLISA screen against the NCATS CANVASS Library (AID 1347379);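 further: human THP-1 cells primed with LPS then triggered with ATP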
In short: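 Secreted IL-1B from human THP-1 cells quantified by AlphaLISA 16 hr after compound addition (final up to 57.5 uM). A 1 hr compound pretreatment preceded inflammasome activation with 250 ng/mL LPS plus 1.25 mM ATP (final).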

[18] = Inflammasome Signaling qHTS Counterscreen: IL-1-beta AlphaLISA counterscreen against the NCATS CANVASS Library (AID 1347381);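 further: cell-free check with purified IL-1β in medium and no THP-1 cells; series mostly up to about 57 µM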
In short: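 Purified IL-1-beta (4 pg/well) + compound, 11-pt conc. series; acceptor beads 6 ug/mL + biotin-Ab 0.6 nM final, 1 h RT; SA-donor 24 ug/ml final, 30 min dark RT; read ex 680/em 615.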

[19] = Vero-766 cells viability qHTS against the NCATS CANVASS Library: Counterscreen for Zika virus inhibition assay (AID 1347394); further: nearly all actives have a fitted effect of over 60% in size; further: potency means the concentration at half of the fitted maximal effect
In short: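 Vero 766 cells (1000/well), without Zika virus, were exposed to compounds for 72 h at 37C. Viability was measured by CellTiter Glo luminescence. Media-only wells served as 100% inhibition.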

[20] = Viability qHTS for inhibitors of the SERCaMP assay screened against the NCATS CANVASS Library (AID 1347400); further: nearly all actives have a fitted effect of over 70% in size; further: potency means the concentration at half of the fitted maximal effect
In short: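 Seed SH-SY5Y-GLuc SERCaMP MJH297 cells at 1000 per well, incubate 4 h, add compounds across an 11-point range, incubate 48 h at 37C, then add CellTiter-Glo and read luminescence.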

Measured: Potency

Sequence of Luciferin 4-monooxygenase (Photinus pyralis) (P08659 whole entry, looked up): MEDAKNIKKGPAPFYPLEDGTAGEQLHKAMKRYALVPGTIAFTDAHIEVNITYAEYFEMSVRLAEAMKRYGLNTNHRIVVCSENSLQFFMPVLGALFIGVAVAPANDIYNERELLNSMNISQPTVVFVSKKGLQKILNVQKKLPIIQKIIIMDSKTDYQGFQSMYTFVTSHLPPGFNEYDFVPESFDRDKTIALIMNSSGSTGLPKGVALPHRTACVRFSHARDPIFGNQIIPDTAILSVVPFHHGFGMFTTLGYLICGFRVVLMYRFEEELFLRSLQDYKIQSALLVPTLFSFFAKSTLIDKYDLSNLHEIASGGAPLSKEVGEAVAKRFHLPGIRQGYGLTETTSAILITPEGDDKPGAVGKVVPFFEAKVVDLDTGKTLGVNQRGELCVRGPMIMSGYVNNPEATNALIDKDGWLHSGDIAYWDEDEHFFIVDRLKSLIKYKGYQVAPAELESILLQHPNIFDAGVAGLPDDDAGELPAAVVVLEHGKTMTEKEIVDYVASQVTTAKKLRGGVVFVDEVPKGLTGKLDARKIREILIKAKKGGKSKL
Sequence of Nuclear receptor subfamily 1 group I member 3 (Homo sapiens) (Q14994 whole entry, looked up): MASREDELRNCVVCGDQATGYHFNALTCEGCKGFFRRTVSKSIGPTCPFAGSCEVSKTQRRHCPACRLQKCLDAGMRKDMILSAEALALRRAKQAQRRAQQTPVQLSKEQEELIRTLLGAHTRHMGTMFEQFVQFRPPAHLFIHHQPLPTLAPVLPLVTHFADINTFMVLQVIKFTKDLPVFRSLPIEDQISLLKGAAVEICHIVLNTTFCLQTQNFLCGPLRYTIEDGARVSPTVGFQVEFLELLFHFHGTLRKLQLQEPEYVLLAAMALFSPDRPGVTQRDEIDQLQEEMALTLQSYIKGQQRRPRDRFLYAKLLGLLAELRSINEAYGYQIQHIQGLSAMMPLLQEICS

C=C1[C@H]2CC[C@@]3(C=CC(=O)[C@@](C)(CCC(=O)Nc4c(O)ccc(C(=O)O)c4O)C3C2)[C@H]1O (stereo not given in full)
active: [1] 44 µM
inactive: all other assays above

CN1CC[C@]2(c3cccc4c3N[C@@H]3N(C)CC[C@]43[C@@]34CCN(C)[C@@H]3Nc3ccccc34)c3ccccc3N[C@H]12
active: [2] 18.8 µM | [3] 7.49 µM | [4] 13.3 µM | [10] 16.6 µM | [12] 9.31 µM | [14] 7.43 µM | [17] 24.3 µM | [19] 26.3 µM | [20] 15.2 µM
not listed: [6]
inactive: all other assays above

CCCCCCCC(=O)N[C@@H](CC(C)C)C(=O)N[C@H](C=O)CCC(=O)O (Octanoyl-Leu-Glu-aldehyde)
active: [1] 39.2 µM
inactive: all other assays above

C=C(C)[C@@H]1CC[C@]2(C)CC[C@]3(C)[C@H](CC[C@@H]4[C@@]5(C)CC[C@H](O)C(C)(C)[C@@H]5CC[C@]43C)[C@@H]12
inactive: all assays above

COc1cc(/C=C2/C(=O)N(c3ccc(O)cc3C(=O)O)[C@H](c3ccc(O)c(OC)c3)C2C(=O)Nc2ccc(O)cc2C(=O)O)ccc1O (stereo not given in full)
active: [1] 6.97 µM
inactive: all other assays above

CC(C)=CCC[C@@H](C)[C@@H]1CC[C@@]2(C)C[C@H]3C(C)=CC(=O)[C@@H]3/C(C=O)=C\C[C@H]12
active: [1] 44 µM | [2] 5.95 µM | [3] 7.49 µM | [4] 11.8 µM | [7] 26.4 µM | [10] 10.5 µM | [17] 17.2 µM | [19] 20.9 µM | [20] 42.8 µM
inactive: [9] | [11] | [15] | [16] | [18]

C=C1C[C@@]23C=CC(=O)[C@@](C)(CCC(=O)Nc4c(OC5O[C@H](CO)[C@@H](O)[C@H](O)[C@H]5O)ccc(C(=O)O)c4O)C2C[C@@H]1CC3 (stereo not given in full)
active: [1] 39.2 µM
not listed: [20]
inactive: all other assays above

CC1(C)CC[C@]2(C(=O)O)CC[C@]3(C)C(=CC[C@@H]4[C@@]5(C)C[C@@H](O)[C@H](O)C(C)(C)[C@@H]5CC[C@]43C)[C@@H]2C1
active: [1] 19.6 µM
not listed: [3] | [19]
inactive: all other assays above

CN1CCc2cc3c(c4c2[C@H]1[C@@H](O)c1ccccc1-4)OCO3
active: [1] 44 µM | [2] 13.3 µM | [12] 26.2 µM
not listed: [4] | [10] | [13] | [17] | [20]
inactive: all other assays above

C[C@H]1C[C@@H]([C@@H]2CC[C@]34O[C@H](CC[C@@]35C[C@H](C)C(=O)O5)CN24)OC1=O
inactive: all assays above

CC(O)/C=C/C1(O)C(C)(C)CC(O)CC1(C)O (stereo not given)
inactive: all assays above
